# Source: PubChem BioAssay (EPA / NIEHS)
# Records with an inconclusive call do not appear. Where a structure was tested more than once in an assay, its records may differ in their call. Active and inactive are the calls of the source. Rule for the calls: active = hit-call score of the fitted dose curve at least 0.9, where 1 is the maximum; inconclusive = response in the unintended direction; inactive = score below 0.9.
# Assays:
# [1] = target: Glucocorticoid receptor (Homo sapiens) (UniProt P04150); test: NVS_NR_hGR: NovaScreen (NVS) Nuclear Receptor Binding Assay for human Glucocorticoid Receptor (GR) (AID 2283363);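 for AC50: activity is loss of specific radioligand binding signal relative to DMSO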
# Chain of Glucocorticoid receptor (Homo sapiens) (P04150 whole entry, looked up): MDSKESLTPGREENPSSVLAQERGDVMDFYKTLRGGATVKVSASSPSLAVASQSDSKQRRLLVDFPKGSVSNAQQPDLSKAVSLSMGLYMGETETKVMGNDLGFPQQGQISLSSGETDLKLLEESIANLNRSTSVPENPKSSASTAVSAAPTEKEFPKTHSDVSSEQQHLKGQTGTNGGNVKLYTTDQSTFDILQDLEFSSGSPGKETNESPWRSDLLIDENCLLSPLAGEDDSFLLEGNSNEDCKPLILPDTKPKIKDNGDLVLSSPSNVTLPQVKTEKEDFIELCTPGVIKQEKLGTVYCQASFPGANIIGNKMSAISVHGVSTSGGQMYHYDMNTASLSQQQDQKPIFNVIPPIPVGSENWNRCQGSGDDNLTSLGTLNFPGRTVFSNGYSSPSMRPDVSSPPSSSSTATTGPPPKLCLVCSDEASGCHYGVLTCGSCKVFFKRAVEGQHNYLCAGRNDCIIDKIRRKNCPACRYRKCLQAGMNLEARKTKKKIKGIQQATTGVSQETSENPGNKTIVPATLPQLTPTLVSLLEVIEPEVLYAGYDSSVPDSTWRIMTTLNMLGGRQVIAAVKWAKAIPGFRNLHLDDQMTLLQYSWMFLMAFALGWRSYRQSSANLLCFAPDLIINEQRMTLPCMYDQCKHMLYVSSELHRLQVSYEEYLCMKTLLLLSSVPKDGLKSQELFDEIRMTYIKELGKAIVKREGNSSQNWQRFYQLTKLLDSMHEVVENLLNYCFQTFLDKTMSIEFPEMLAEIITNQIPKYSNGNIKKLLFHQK
# Method in brief: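 Compounds first tested in duplicate at 25 uM, actives followed up in concentration series. Binding to extracted GR protein measured as competitive radioligand displacement, filter scintillation read 16 h post-dosing, normalised to DMSO.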
# [2] = target: guinea pig Sigma Receptor, Non-selective Binding, SIGMAR1 (gene 100135589) (UniProt Q60492); test: NVS_OR_gSIGMA_NonSelective: NovaScreen (NVS) Nuclear Receptor Binding Assay for guinea pig Sigma Receptor, Non-selective Binding (AID 2283367)
# Chain of guinea pig Sigma Receptor, Non-selective Binding, SIGMAR1 (gene 100135589) (Q60492 whole entry, looked up): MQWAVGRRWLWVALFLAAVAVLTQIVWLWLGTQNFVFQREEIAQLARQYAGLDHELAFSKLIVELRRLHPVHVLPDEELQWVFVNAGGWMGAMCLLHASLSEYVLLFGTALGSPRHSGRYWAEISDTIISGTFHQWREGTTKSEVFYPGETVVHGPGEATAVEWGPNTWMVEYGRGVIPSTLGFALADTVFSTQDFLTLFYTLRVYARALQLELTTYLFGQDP
# Method in brief: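 Guinea pig brain membrane sigma sites were labelled with a radioligand, and bound radioactivity was counted after filtration 1 h post-dose. Compounds were screened at 25 uM in duplicate, then retested as concentration series when active.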
# [3] = target: human Dopamine Transporter (DAT), SLC6A3 (gene 6531) (UniProt Q01959); test: NVS_TR_hDAT: NovaScreen (NVS) Transporter Assay for human Dopamine Transporter (DAT) (AID 2283374);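 note: activity means loss of bound radioligand signal relative to DMSO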
# Chain of human Dopamine Transporter (DAT), SLC6A3 (gene 6531) (Q01959 whole entry, looked up): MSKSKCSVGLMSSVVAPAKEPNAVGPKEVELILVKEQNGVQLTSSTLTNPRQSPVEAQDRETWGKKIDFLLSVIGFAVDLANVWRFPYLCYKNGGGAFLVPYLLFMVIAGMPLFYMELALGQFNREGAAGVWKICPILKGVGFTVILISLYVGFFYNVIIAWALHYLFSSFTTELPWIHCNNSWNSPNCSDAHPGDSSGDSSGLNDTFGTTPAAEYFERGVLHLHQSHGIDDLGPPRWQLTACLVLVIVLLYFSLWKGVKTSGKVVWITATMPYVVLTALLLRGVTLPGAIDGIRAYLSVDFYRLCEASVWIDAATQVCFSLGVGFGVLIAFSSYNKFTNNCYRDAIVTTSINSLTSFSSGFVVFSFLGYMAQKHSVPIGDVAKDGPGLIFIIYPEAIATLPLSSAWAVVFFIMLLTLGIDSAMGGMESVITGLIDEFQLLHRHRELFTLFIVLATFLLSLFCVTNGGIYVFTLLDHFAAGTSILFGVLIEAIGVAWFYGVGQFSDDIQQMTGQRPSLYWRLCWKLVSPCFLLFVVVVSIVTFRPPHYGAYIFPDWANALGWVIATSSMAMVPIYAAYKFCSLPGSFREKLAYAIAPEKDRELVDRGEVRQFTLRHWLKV
# Method in brief: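 Duplicate single-point screening at 25 uM preceded concentration-series follow-up of actives. Binding was measured by competitive displacement of a radioligand from DAT protein, filter-counted by scintillation 1 h after dosing. Decrease relative to DMSO taken as activity.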
# [4] = target: human Norepinephrine Transporter (NET), SLC6A2 (gene 6530) (UniProt P23975); test: NVS_TR_hNET: NovaScreen (NVS) Transporter Assay for human Norepinephrine Transporter (NET) (AID 2283377);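 note: cell-free membrane protein extracted from CHO cells expressing human NET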;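 for AC50: displacement of radioligand from human NET seen as loss of scintillation signal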
# Chain of human Norepinephrine Transporter (NET), SLC6A2 (gene 6530) (P23975 whole entry, looked up): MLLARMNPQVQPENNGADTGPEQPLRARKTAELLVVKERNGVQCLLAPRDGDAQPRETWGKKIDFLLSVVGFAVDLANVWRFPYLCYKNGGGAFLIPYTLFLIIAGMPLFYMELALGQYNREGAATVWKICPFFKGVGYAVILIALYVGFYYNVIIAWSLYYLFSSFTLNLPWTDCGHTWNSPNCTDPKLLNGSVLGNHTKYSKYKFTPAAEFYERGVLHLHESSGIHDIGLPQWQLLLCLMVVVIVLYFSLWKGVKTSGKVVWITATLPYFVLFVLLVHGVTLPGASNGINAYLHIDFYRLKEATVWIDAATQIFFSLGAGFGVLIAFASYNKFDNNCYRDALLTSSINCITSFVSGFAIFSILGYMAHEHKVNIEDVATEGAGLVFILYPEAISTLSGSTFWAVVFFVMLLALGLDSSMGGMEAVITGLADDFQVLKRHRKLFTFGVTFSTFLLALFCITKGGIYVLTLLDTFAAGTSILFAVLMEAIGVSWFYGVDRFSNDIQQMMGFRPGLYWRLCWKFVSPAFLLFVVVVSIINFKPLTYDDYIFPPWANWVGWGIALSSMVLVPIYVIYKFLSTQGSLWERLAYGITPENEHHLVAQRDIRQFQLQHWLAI
# Method in brief: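 Single-concentration duplicate screen at 25 uM, then concentration-response for actives; displacement of specific radioligand from human NET in CHO membrane extracts, filter-based scintillation detection at 1 h relative to DMSO.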
# [5] = target: Estrogen receptor beta (Homo sapiens) (UniProt Q92731); test: OT_ER_ERbERb_0480: Odyssey Thera (OT) 8-hour HEK293T Protein-Complementation Assay for Estrogen Receptor-beta/-beta Homodimer (AID 2283357);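 note: active means signal gain over DMSO baseline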
# Chain of Estrogen receptor beta (Homo sapiens) (Q92731 whole entry, looked up, the tested form may be a part): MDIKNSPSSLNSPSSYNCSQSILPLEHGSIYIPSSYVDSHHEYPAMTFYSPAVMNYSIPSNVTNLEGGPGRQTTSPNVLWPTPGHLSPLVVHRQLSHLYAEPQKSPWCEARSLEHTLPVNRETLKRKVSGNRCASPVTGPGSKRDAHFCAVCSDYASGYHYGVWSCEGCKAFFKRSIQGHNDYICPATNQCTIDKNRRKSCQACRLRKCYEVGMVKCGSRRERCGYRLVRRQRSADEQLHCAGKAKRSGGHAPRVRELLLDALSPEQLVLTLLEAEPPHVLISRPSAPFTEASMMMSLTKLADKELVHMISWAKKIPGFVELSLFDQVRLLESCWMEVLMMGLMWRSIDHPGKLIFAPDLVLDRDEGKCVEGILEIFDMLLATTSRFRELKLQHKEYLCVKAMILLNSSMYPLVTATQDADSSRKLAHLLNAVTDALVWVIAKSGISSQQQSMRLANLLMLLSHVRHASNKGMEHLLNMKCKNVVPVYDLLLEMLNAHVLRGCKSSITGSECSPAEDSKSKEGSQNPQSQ
# Method in brief: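 ER-beta LBD homodimer PCA stably expressed in HEK293T; 8 h compound exposure, then formaldehyde fixation and Draq5 staining. Gain in nuclear/cytoplasmic fluorescence intensity versus DMSO vehicle, read on laser scanning cytometer.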
# [6] = target: Nuclear receptor subfamily 1 group I member 2 (Homo sapiens) (UniProt O75469); test: NVS_NR_hPXR: NovaScreen (NVS) Nuclear Receptor Binding Assay for human Pregnane X Receptor (PXR) (AID 2283365);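 note: a drop in FRET signal versus DMSO baseline means the compound binds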
# Chain of Nuclear receptor subfamily 1 group I member 2 (Homo sapiens) (O75469 whole entry, looked up): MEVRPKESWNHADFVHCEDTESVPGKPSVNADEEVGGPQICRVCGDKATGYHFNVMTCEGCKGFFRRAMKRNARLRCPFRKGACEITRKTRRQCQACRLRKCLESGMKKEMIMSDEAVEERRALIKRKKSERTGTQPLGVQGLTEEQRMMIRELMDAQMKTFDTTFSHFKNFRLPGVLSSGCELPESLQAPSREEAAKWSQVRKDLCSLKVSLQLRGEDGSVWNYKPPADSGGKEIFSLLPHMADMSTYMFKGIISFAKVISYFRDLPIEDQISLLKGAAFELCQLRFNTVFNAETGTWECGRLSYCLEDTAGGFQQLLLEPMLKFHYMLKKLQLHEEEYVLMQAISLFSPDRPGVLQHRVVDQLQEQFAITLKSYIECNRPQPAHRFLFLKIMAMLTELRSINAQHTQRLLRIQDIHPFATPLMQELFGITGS
# Method in brief: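 Cell-free TR-FRET binding assay with extracted human PXR protein, read 2 h after dosing. Primary screen run in duplicate at 25 uM, actives followed in concentration series; loss of signal fitted against DMSO baseline.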
# [7] = target: Peroxisome proliferator-activated receptor gamma (Homo sapiens) (UniProt P37231); test: NVS_NR_hPPARg: NovaScreen (NVS) Nuclear Receptor Binding Assay for human Peroxisome Proliferator-activated Receptor gamma (PPARg) (AID 2283370)
# Chain of Peroxisome proliferator-activated receptor gamma (Homo sapiens) (P37231 whole entry, looked up): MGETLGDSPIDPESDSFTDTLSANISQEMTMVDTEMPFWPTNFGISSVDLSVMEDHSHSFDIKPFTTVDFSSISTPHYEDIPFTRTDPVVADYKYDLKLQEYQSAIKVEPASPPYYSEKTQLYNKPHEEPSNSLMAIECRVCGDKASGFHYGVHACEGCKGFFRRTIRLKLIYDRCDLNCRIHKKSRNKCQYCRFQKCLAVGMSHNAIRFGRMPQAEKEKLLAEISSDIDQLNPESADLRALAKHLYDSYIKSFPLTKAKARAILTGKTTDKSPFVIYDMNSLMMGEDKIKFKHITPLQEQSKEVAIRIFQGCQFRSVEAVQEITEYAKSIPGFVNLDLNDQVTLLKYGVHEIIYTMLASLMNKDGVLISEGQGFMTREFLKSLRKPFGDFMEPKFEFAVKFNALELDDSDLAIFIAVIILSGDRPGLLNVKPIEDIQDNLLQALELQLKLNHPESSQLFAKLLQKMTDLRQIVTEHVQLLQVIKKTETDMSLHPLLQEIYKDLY
# Method in brief: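 Cell-free fluorescence polarization binding to human PPARg protein, read 2 h after dosing. Primary screen in duplicate at 25 uM, actives followed in concentration series; loss of signal relative to DMSO scored.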
# [8] = target: T1, Estrogen receptor (Homo sapiens) + Estrogen receptor beta (Homo sapiens) (UniProt P03372+Q92731); test: OT_ER_ERaERb_1440: Odyssey Thera (OT) 24-hour HEK293T Protein-Complementation Assay for Estrogen Receptor-alpha/-beta Homodimer (AID 2283356);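 note: heteromer of ER alpha and ER beta binding domains; hits raise reporter fluorescence and both agonists and antagonists give an increase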
# T1 sequence (P03372 whole entry, looked up, the tested form may be a part): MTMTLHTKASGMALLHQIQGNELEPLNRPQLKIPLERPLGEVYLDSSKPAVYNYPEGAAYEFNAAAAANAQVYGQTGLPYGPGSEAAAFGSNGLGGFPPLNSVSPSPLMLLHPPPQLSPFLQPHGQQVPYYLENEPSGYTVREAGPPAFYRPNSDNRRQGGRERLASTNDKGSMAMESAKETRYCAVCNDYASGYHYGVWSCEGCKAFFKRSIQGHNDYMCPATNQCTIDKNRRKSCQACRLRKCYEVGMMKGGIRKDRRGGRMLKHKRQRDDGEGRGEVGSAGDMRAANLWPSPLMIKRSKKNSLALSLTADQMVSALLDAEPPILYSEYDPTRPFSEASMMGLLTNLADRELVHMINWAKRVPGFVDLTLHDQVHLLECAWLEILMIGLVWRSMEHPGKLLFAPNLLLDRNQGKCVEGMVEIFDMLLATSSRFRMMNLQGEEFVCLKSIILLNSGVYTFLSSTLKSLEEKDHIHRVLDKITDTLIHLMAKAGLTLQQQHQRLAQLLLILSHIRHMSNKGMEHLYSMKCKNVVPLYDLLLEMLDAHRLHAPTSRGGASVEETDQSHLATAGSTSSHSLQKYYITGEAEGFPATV
# T1 sequence (Q92731 whole entry, looked up, the tested form may be a part): as the sequence (Q92731 whole entry, looked up, the tested form may be a part) above
# Method in brief: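 HEK293T stably expressing a PCA of ER alpha LBD (aa 310-547) and ER beta LBD (aa 263-489). After 24 h compound exposure, mean fluorescence intensity in nucleus (agonists) or nucleus and cytoplasm (antagonists) measured by laser scanning cytometry versus vehicle.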
# [9] = target: T1, Estrogen receptor (Homo sapiens) + Estrogen receptor beta (Homo sapiens); test: OT_ER_ERaERb_0480: Odyssey Thera (OT) 8-hour HEK293T Protein-Complementation Assay for Estrogen Receptor-alpha/-beta Heterodimer (AID 2283352)
# Method in brief: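 HEK293T protein-fragment complementation assay of ER-alpha/ER-beta LBD heterodimerisation, read 8 h after dosing. Mean nuclear/cytoplasmic fluorescence intensity measured by laser scanning cytometry; gain of signal fitted relative to DMSO.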
# [10] = target: human Peroxisome Proliferator-activated Receptor alpha (PPARa), PPARA (gene 5465) (UniProt Q07869); test: NVS_NR_hPPARa: NovaScreen (NVS) Nuclear Receptor Binding Assay for human Peroxisome Proliferator-activated Receptor alpha (PPARa) (AID 2283359);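 note: activity means loss of TR-FRET signal versus DMSO baseline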
# Method in brief: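 Loss of TR-FRET binding signal relative to DMSO was measured 1 h after chemical addition to extracted receptor protein. Chemicals were first tested in duplicate at 25 uM, and actives were followed up in concentration series.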
# [11] = target: Retinoic acid receptor alpha (Homo sapiens) (UniProt P10276); test: NVS_NR_hRARa_Agonist: NovaScreen (NVS) Nuclear Receptor Binding Assay for human Retinoic Acid Alpha Receptor Agonism (RAR) (AID 2283361)
# Method in brief: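 Agonist-mode TR-FRET binding format using extracted protein, measured at 2 h post-dosing. Initial duplicate single-point screen at 25 uM preceded concentration series for actives; activity was normalized to DMSO baseline.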
# [12] = target: rat Mineralocorticoid Receptor (MR), Nr3c2 (gene 25672) (UniProt P22199); test: NVS_NR_rMR: NovaScreen (NVS) Nuclear Receptor Binding Assay for rat Mineralocorticoid Receptor (MR) (AID 2283355)
# Method in brief: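 Primary HTS ran in duplicate at a single 25 uM concentration, with concentration-series follow-up for actives. Receptor source: adrenalectomized rat brain supernatant, cell-free. Radioligand displacement read by scintillation at 24 h, relative to DMSO baseline.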
# PGR (gene 5241) = PGR (gene 5241) (UniProt P06401); test: NVS_NR_hPR: NovaScreen (NVS) Nuclear Receptor Binding Assay for human Progestron Receptor (PR) (AID 2283360);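 note: active means loss of bound radioligand signal versus DMSO baseline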
# Method in brief: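 Competitive displacement of a labelled radioligand from T47D-derived receptor protein is measured in a cell-free format. Initial testing uses 25 uM in duplicate, with positive and negative controls on every plate.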
# [13] = target: Androgen Receptor/SRC-1 Co-activator, AR (gene 367) (UniProt P10275); test: OT_AR_ARSRC1_0960: Odyssey Thera (OT) 16-hour HEK293T Protein-Complementation Assay for Androgen Receptor/SRC-1 Co-activator (AID 2283353);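 note: actives raise the signal above DMSO so potency reflects increased AR and SRC-1 complex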
# Method in brief: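 Sixteen-hour cell assay: Venus halves fused to AR and SRC-1 in HEK293T report binding. Images at 488/635 nm give an N/C ratio in the 488 nm channel over ≥400 cells, analysed as signal increase over DMSO.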
# [14] = target: Androgen Receptor/SRC-1 Co-activator, AR (gene 367) (UniProt P10275); test: OT_AR_ARSRC1_0480: Odyssey Thera (OT) 8-hour HEK293T Protein-Complementation Assay for Androgen Receptor/SRC-1 Co-activator (AID 2283354);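 note: hits raise the complementation signal above DMSO so AC50 marks enhancers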
# Method in brief: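 Reconstituted split-Venus YFP signal from AR–SRC-1 interaction, read by imaging 8 h post-dose in stable HEK293T lines. The 488 nm nucleus-to-cytoplasm ratio (≥400 cells/image) was fitted upward against DMSO.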
# [15] = system: guinea pig Dopamine Transporter (DAT), gene 100714898; test: NVS_TR_gDAT: NovaScreen (NVS) Transporter Assay for guinea pig Dopamine Transporter (DAT) (AID 2283369);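 note: active compounds lower bound radioligand signal relative to DMSO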
# Method in brief: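 Guinea pig striatal membranes, cell-free radioligand binding with filter-based scintillation counting, read 2 h after dosing. Loss of signal versus DMSO baseline; single-concentration primary (25 uM) then concentration-response up to 50 uM.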
structure (smiles),measurement,setting,value
CCCCCCCCCCCCCCCC[N+](C)(C)CC,AC50,[1],2.81 µM (active)
same,AC50,[2],1.23 µM (active)
same,AC50,[3],1.82 µM (active)
same,AC50,[4],2.32 µM (active)
CCO[Si](C)(OCC)OCC,outcome,[5],inactive
C1CN(SSN2CCOCC2)CCO1,outcome,[6],inactive
same,outcome,[7],inactive
CC(=O)OC(C)C,outcome,[8],inactive
same,outcome,[5],inactive
same,outcome,[6],inactive
same,outcome,[7],inactive
CCCCCCCC[N+](C)(CCCCCCCC)CCCCCCCC,outcome,[9],inactive
same,AC50,[10],6.9 µM (active)
same,AC50,[11],4.37 µM (active)
same,outcome,[1],inactive
O=[N+]([O-])c1ccc(CO)cc1,outcome,[4],inactive
Cc1cc(C)c(C)cc1C,outcome,[10],inactive
NC(=O)c1ccccc1O,outcome,[5],inactive
CCCCCCCCO[C@@H]1O[C@H](CO)[C@@H](O)[C@H](O)[C@H]1O,outcome,[5],inactive
same,AC50,[7],36.5 µM (active)
CN(C)c1ccc(N=Nc2ccccc2C(=O)O)cc1,outcome,[5],inactive
CCOC(=O)CC,outcome,[5],inactive
NC(=O)N=NC(N)=O,outcome,[5],inactive
CC(C)C1=CC2=CC[C@@H]3[C@](C)(CCC[C@@]3(C)C(=O)O)[C@H]2CC1,AC50,[6],16 µM (active)
same,outcome,[7],inactive
CCCCCCCCCCOS(=O)(=O)O,AC50,[7],15.6 µM (active)
same,outcome,[7],inactive
C#CC1(O)CC[C@H]2[C@@H]3CCC4=CCCC[C@@H]4[C@H]3CC[C@@]21C (some centres not stated),outcome,[12],inactive
same,AC50,PGR (gene 5241),39.6 µM (active)
same,AC50,[1],5.07 µM (active)
CCCCC/C=C\CCC=O,outcome,[13],inactive
same,outcome,[14],inactive
same,outcome,[7],inactive
c1ccc2c(c1)ccc1ncccc12,AC50,[15],34.7 µM (active)
same,AC50,[3],16.4 µM (active)
same,AC50,[4],7.22 µM (active)
S=C(NC1CCCCC1)NC1CCCCC1,AC50,[2],5.93 µM (active)
